# High-throughput results deposited in PubChem BioAssay by The Scripps Research Institute Molecular Screening Center.
# SRC1 TRFRET art: TR-FRET detection interference compounds, primary screen, artefact control for PPARgamma SRC-1 recruitment agonists, biochemical, TR-FRET emission ratio. TR-FRET ratio at 8 µM. TR-FRET detection artefact counter-screen; active compounds read high. 0.34% of 99,000 active; in the data active = TR-FRET ratio above about 2300
# PPARg SRC-1 ag: PPARgamma agonists recruiting SRC-1 coactivator, primary screen, biochemical. activation, % at 8 µM. PPARgamma-SRC-1 coactivator recruitment biochemical assay. 0.41% of 200,000 active. AID 631, 2007; in the data active = activation above about 19%;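 also: 0% = DMSO and 100% = reference agonist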
# Target sequence (P37231 whole entry, looked up): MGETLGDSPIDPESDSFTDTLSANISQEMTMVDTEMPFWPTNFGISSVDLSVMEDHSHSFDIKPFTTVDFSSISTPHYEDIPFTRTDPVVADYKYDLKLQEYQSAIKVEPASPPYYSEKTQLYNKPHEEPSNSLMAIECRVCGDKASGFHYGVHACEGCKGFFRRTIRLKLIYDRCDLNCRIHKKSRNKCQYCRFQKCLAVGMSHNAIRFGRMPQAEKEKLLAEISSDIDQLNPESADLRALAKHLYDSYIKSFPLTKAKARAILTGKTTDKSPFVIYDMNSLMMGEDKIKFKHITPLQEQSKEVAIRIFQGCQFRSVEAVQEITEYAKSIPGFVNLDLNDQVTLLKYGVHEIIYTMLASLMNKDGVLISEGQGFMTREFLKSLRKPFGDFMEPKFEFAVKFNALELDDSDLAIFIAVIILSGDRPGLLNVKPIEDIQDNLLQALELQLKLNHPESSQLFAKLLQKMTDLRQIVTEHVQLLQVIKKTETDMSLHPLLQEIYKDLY
# SRC3 TRFRET art: TR-FRET detection interference compounds, artefact control for PPARgamma SRC-3 recruitment agonists, biochemical, TR-FRET ratio | TR-FRET ratio at 8 µM | 0.39% of 99,000 active | AID 1048, 2008 | TR-FRET artefact counter-screen, PPARgamma/SRC-3 format; active compounds read high; in the data active = TR-FRET ratio above about 2000
# SRC2 TRFRET art: TR-FRET signal artefacts, primary screen, artefact control for PPARgamma SRC-2 agonist project, biochemical. TR-FRET artefact counter-screen; active compounds read high. TR-FRET ratio at 8 µM. 0.4% of 200,000 active; in the data active = TR-FRET ratio above about 2000
# PPARg SRC-2 ag: agonists of PPARg-SRC-2 recruitment, primary screen, biochemical, HTS | 0.34% of 200,000 active | activation, % at 8 µM | AID 1032, 2008 | PPARgamma LBD-SRC-2 recruitment;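 also: 0% = vehicle and 100% = reference agonist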
# PPARg SRC3 recr: PPARgamma agonists recruiting SRC-3 coactivator, primary screen, biochemical; Peroxisome proliferator-activated receptor gamma (Homo sapiens), P37231; biochemical PPARgamma/SRC-3 coactivator recruitment assay; activation, % at 8 µM; 0.26% of 200,000 active; AID 731, 2007; in the data active = activation above about 23%;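 also: 0% = DMSO and 100% = reference agonist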
# PPARg SRC2 conf: agonists of PPARgamma SRC-2 coactivator recruitment, confirmation, biochemical, HTS | activation, % at 8 µM | 52% of 790 active | biochemical SRC-2 recruitment by PPARgamma | shares compounds with PPARg SRC3 recr;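 also: 0% = vehicle alone and 100% = reference agonist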
# PPARg SRC1 ag: PPARgamma agonists recruiting SRC-1 coactivator, confirmation, biochemical; shares compounds with PPARg SRC3 recr; 43% of 790 active; PPARgamma–SRC-1 coactivator recruitment biochemical assay; activation, % at 8 µM; in the data active = activation above about 20%;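 also: 0% = vehicle wells and 100% = reference agonist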
# PPARg SRC3 conf: PPARgamma-driven SRC-3 coactivator recruitment agonists, confirmation, biochemical | biochemical PPARgamma-SRC-3 coactivator recruitment, agonist mode | activation, % at 8 µM | shares compounds with PPARg SRC3 recr | 29% of 790 active; in the data active = activation above about 24%;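 also: 0% = vehicle wells and 100% = reference agonist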
# The depositor's hits bear a star; / = not tested or not shown. Sampled rows, rich in hits. Any-hit rate of the full collection: about 0.9%. Rule as the data show it, unless noted: active = activation above about 22%; inactive = the rest.
SMILES,SRC1 TRFRET art,PPARg SRC-1 ag,SRC3 TRFRET art,SRC2 TRFRET art,PPARg SRC-2 ag,PPARg SRC3 recr,PPARg SRC2 conf,PPARg SRC1 ag,PPARg SRC3 conf
COc1ccc(OCC(=O)NNC(=O)CCc2ccccc2)cc1,1505,-11.2,1553,1544,-1.9,-2.6,/,/,/
COC(=O)c1c(C)[nH]c(C(=O)C(C)Sc2nnc(-c3cc(OC)c(OC)c(OC)c3)o2)c1C (configuration not stated),/,27.0*,/,1724,3.6,12.6,24.4*,25.4*,17.3
CCC(C)(C(=O)Nc1ccccc1C)N(C(=O)CNC(C)=O)c1ccccc1C (configuration not stated),1824,-2.2,1488,1611,-1.4,-3.1,/,/,/
Cc1nc2ccc(NC(=O)CCS(=O)(=O)c3ccccc3)cc2s1,1719,5.1,1750,1460,-2.9,-2.8,/,/,/
Cc1ccc(S(=O)(=O)N[C@H](C(=O)OCC(=O)N2N=C(c3ccc(Cl)cc3)CC2c2ccco2)C(C)C)cc1 (some centres not stated),1818,-3.5,1634,1651,2.4,2.4,/,/,/
CCn1c(=O)cc(OCC(=O)N2CCCC2)c2ccccc21,/,8.6,/,1703,1.9,4.1,/,/,/
CCCCNC(=O)CSc1cc(=O)n(C)c2ccccc12,/,33.2*,/,2320*,40.8*,43.0*,31.3*,19.6*,21.1
O=C(COc1ccc2ccccc2c1)NCCNC(=O)COc1ccc2ccccc2c1,/,38.1*,/,2532*,39.1*,46.9*,52.5*,47.8*,34.3*
COc1ccc(NC(=O)c2sc(=S)[nH]c2N)cc1,/,16.5,/,1621,4.3,27.8*,12.0,11.4,7.1
CCOC(=O)c1sc2nc(CC(=O)OC)nc(NCc3ccco3)c2c1C,/,0.3,/,1592,6.1,-3.7,/,/,/
Cn1c(=O)cc(SCC(=O)NCCCN2CCN(c3ccccc3F)CC2)c2ccccc21,/,90.0*,/,4083*,92.2*,124.5*,51.5*,33.8*,35.7*
CCOc1ccc2[nH]c(=O)c(C(c3nnnn3C3CCCCC3)N3CCN(CC)CC3)cc2c1 (configuration not stated),/,4.8,/,1638,1.0,-1.2,/,/,/
O=C(c1ccccc1O)N1N=C(c2ccccc2)CC1(O)C(F)(F)F (configuration not stated),1545,1.8,1589,1596,6.6,0.7,/,/,/
CCn1c(=O)cc(SCC(=O)NCc2ccc(C)cc2)c2ccccc21,/,50.0*,/,3248*,70.2*,75.6*,51.3*,33.9*,31.8*
CSc1nc2sc3c(c2c2nnnn12)CCCC3,/,44.9*,/,2081*,20.3,69.7*,50.1*,39.5*,25.9*
NC(=S)NN=C(Cc1ccccc1)Cc1ccccc1,1582,-0.9,1600,1484,-0.6,1.7,/,/,/
N#Cc1ccc(C(=O)Nc2cccc(NC(=O)c3ccco3)c2)c(F)c1,1575,-2.8,1590,1535,-9.2,-5.4,/,/,/
CCCn1c(NC(=O)c2ccc(F)cc2)nc2ccccc21,1892,-1.3,1516,1479,2.1,3.4,/,/,/
O=C(CCNC(=O)c1ccc([N+](=O)[O-])cc1)Nc1ccc(N2CCOCC2)cc1N1CCOCC1,2042,4.2,1672,1732,5.0,-2.7,/,/,/
Cn1c(=O)cc(SCC(=O)NCCCN2CCOCC2)c2ccccc21,/,30.1*,/,2011*,27.8*,46.0*,12.8,8.3,8.7
Cc1nc2cc(C(=O)O)ccc2n1-c1ccc(F)cc1F,/,0.2,/,1608,5.7,5.9,/,/,/
O=C(Nn1c(-c2ccccc2)nc2ccccc2c1=O)c1ccco1,/,7.7,/,1556,5.0,3.3,/,/,/
CCn1c(=O)cc(SCC(=O)NCc2cccnc2)c2ccccc21,/,20.6*,/,1938,18.0,2.3,19.5,13.6,11.5
O=[N+]([O-])/C=C\c1ccc(N2CCCC2)c(F)c1,1847,7.5,1655,1626,7.2,7.3,/,/,/
Cc1cccc(-n2c(-c3ccco3)n[nH]c2=S)c1,2623*,25.0*,2283*,2124*,28.1*,22.6*,34.7*,25.5*,25.7*
SMILES,SRC1 TRFRET art,PPARg SRC-1 ag,SRC3 TRFRET art,SRC2 TRFRET art,PPARg SRC-2 ag,PPARg SRC3 recr,PPARg SRC2 conf,PPARg SRC1 ag,PPARg SRC3 conf
Clc1ccc(-c2nc(C3CCCCC3)no2)cc1,1833,-0.7,1714,1545,-3.1,3.1,/,/,/
COc1ccc(N=Cc2sc(O)c3ccccc23)cc1,/,22.3*,/,1635,28.1*,26.3*,7.8,9.0,6.5
COc1ccc(Nc2nc(N)nc(CN3CCN(c4ccc(F)cc4)CC3)n2)cc1,2427*,23.7*,1573,1746,10.3,4.5,5.3,3.4,2.8
CCn1c(=O)cc(SCC(=O)NCc2ccco2)c2ccccc21,/,22.4*,/,1824,32.8*,30.2*,27.2*,18.2,15.9
Cc1ccc(NC(=O)CN2C(=O)N/C(=C/c3cc(C)n(-c4ccc(C(=O)O)cc4)c3C)C2=O)cc1,1781,-2.2,1621,1549,5.2,1.1,/,/,/
CN(C)S(=O)(=O)c1cccc(-c2nnc(SCC(=O)NCCCCCC(=O)O)n2-c2ccc(F)cc2)c1,1992,9.5,1768,1718,10.8,8.0,/,/,/
CCn1c2ccccc2c2cc(NC(=O)c3cc(OC)c(OC)c(OC)c3)ccc21,/,8.4,/,1668,6.4,13.3,/,/,/
N#Cc1ccc(-c2ccc(F)cc2)nc1SCC(=O)Nc1sc2c(c1C#N)CCC2,/,19.5*,/,1696,2.4,8.7,20.8,10.1,9.6
CCn1c(=O)cc(SCC(=O)N2CCN(C)CC2)c2ccccc21,/,27.3*,/,2120*,33.8*,39.8*,30.0*,19.9*,20.7
CCOc1ccc(NC(=S)N2CCc3cc(OC)c(OC)cc3C2COc2ccc3c(C)cc(=O)oc3c2)cc1 (configuration not stated),2131,5.5,1708,1656,4.7,-4.6,/,/,/
CNC(=O)COC(=O)/C=C/c1cccc(F)c1,1695,3.5,1539,1494,-0.8,1.2,/,/,/
CCCCN(C)CCC(=O)Nc1ccc2c(c1)CCC2,1805,1.8,1498,1640,2.7,2.5,/,/,/
COc1ccc(CC(=O)NNC(=O)COc2ccc3ccccc3c2)cc1,6123*,193.8*,4430*,3867*,213.7*,142.3*,256.0*,195.8*,169.4*
